According to PubChem BioAssay (NCI):
The panel holds about 83,000 compounds, 20% with a hit somewhere; the sample as a whole holds those more often.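 In brief: 96-well plates, 48 h treatment, single concentration, percent growth endpoint.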 Values without a mark were called inactive. Calls of active or inactive are those of the source. Rule for the calls: active = growth percent below 10; inactive = the rest.

Experiments:
Assay in all cases: NCI-60 one-dose screen, 48 h (100 = growth as untreated, 0 = no growth, -100 = all killed)
Conditions in all cases: 10 µM unless noted
[1] = tested on: T-47D breast
[2] = tested on: BT-549 breast
[3] = tested on: MDA-MB-435 melanoma
[4] = tested on: SW-620 colon
[5] = tested on: MCF7 breast
[6] = tested on: HCT-116 colon
[7] = tested on: HCC-2998 colon
[8] = tested on: KM12 colon

Structure (SMILES)	growth [1]	growth [2]	growth [3]	growth [4]	growth [5]	growth [6]	growth [7]	growth [8]
CN(C)CC(C(=O)c1ccccc1)c1ccccc1 (stereo unspecified)	66.6%	23.3%	23.1%	-61.9% (active)	10.5%	-94.7% (active)	74.9%	10.8%
COc1ccc2c(c1)[nH]c(=O)c1c3cccc(F)c3cn21	63.9%	42.8%	-51.9% (active)	27.2%	22.3%	24.6%	31.9%	8.44% (active)
Cc1cc(N)n(S(=O)(=O)c2oc(-c3ccccc3)nc2C#N)n1	71%	101%	91.8%	48.9%	64%	75%	114%	101%
COc1ccc(-n2c(=O)sc3c(Cl)nc(C)nc32)c(OC)c1	84.7%	91.6%	69.5%	74.8%	97.6%	64.7%	87.3%	90%
COc1ccc(C2=C(c3cc(OC)c(OC)c(OC)c3)C(=O)CC2)cc1	60.5%	28.3%	-19.2% (active)	19.3%	16.3%	6.43% (active)	-11.3% (active)	5.46% (active)
C=C(C)[C@@H]1C[C@@H]2Cc3cc(F)ccc3N1O2	107%	106%	104%	98.6%	95.6%	98.2%	93.9%	103%
O=C(c1ccccc1)c1c(/C=C/c2ccccc2)c2ccccc2[nH]c1=O	93.5%	92.4%	98.2%	101%	97.3%	100%	111%	96%
COc1cccc(CC(C)=C(c2ccc(OCCN3CCCCC3)cc2)c2ccc(OCCN3CCCCC3)cc2)c1	-42.4% (active)	44.6%	-96.6% (active)	-71.2% (active)	-81.4% (active)	-64.7% (active)	-68.8% (active)	-30.9% (active)
O=C(Nc1cccc(-n2cc(-c3ccncc3)c(-c3ccc(Cl)c(O)c3)n2)c1)Nc1cc(C(F)(F)F)cc(C(F)(F)F)c1	12.1%	-35.9% (active)	-31.1% (active)	3.32% (active)	2.71% (active)	-59.1% (active)	-56.9% (active)	-50.3% (active)
CCCCOc1ccc(/C=C2/SC(N3CCOCC3)=NC2=O)cc1OCC	80.6%	83%	99.6%	96.9%	99.4%	93.2%	109%	98.7%
C=C(C)[C@@H]1C[C@@H]2Cc3ccc(Cl)c(C)c3N1O2	89.1%	101%	94.4%	106%	107%	95.9%	90.5%	104%
Cc1ccc2nc(-c3cc4c([nH]c5ccccc54)c(-c4ccc(F)c(F)c4)n3)[nH]c2c1	77.8%	83.7%	91.3%	101%	51.8%	15.2%	88.6%	72.4%
Cc1ccc2[nH]c(=O)c3c(c2c1)Oc1ncn2nc(-c4ccco4)nc2c1C3c1ccc(Cl)cc1 (stereo unspecified)	89.4%	91.4%	98.5%	99%	86.7%	89.6%	98.1%	99.4%
O=C(O)/C=C/C(=O)c1ccc(Cl)cc1	95.5%	98.1%	121%	108%	102%	108%	109%	106%
COc1cc(NC(=O)SC2=NCCS2)cc(OC)c1	87.2%	95.4%	113%	95.8%	94.1%	108%	114%	106%
O=C1c2c(c3c4ccccc4n(CCCCCCBr)c3c3[nH]c4ccccc4c23)C(=O)N1O	4.32% (active)	-3.13% (active)	0.62% (active)	15.1%	2.38% (active)	6.41% (active)	18.3%	10.8%

Structure (SMILES)	growth [1]	growth [2]	growth [3]	growth [4]	growth [5]	growth [6]	growth [7]	growth [8]
S=c1[nH]nc(-c2cc3ccc2CCc2ccc(cc2)CC3)n1C1CC1	97.7%	107%	97.3%	99.8%	90.5%	92.3%	115%	99.6%
Cn1ccc(Nc2nccc(Oc3ccc(C(=O)Nc4cccc(F)c4)c(Cl)c3)n2)c1	38.8%	80.5%	81.3%	85.4%	85.9%	86.8%	81.9%	102%
O=C1CCCCC1(c1ccccc1)c1ccccc1	95%	114%	101%	101%	105%	98.4%	92.2%	100%
COc1ccc(S(=O)(=O)n2cc(C(=O)C(=O)Nc3ccncc3)c3ccccc32)cc1F	67.9%	77%	58%	83.3%	69.8%	69.5%	73.5%	75%
COc1ccc2cc(-c3ccc(-c4ccc(C(=N)N)cc4)s3)ccc2c1	91.2%	97.9%	108%	84.6%	73.2%	71.3%	101%	66.4%
CCN(CC)c1ccc(N=O)cc1	44.9%	79.7%	66.9%	-61.1% (active)	51.8%	37.9%	86.5%	40.3%
CC(C)(C)NCCC(O)c1cc2c(Cl)cc(Cl)cc2c2cc(C(F)(F)F)ccc12 (stereo unspecified)	-78.3% (active)	69.6%	-74.4% (active)	-73.3% (active)	-81.3% (active)	-80.3% (active)	-83% (active)	-90.9% (active)
COc1cc2c(=O)n(C3CCCCCC3)c3c4cc[nH]c4ncc3c2cc1OC	84.8%	52.3%	86.9%	70.8%	49.9%	72.6%	117%	24.4%
COc1ccc(C2CC(c3ccc(OC)cc3OC)=NN2c2ccc(S(N)(=O)=O)cc2)cc1 (stereo unspecified)	63.9%	76.7%	103%	101%	86%	62.8%	121%	86.4%
O=C(Nc1ccncc1)C(=O)c1cn(S(=O)(=O)c2ccc(Oc3ccccc3)cc2)c2ccccc12	66.4%	94.9%	94.1%	94.2%	94.3%	87.9%	81.5%	99.1%
C=C1C(=O)O[C@H]2[C@H]1CC/C(Cn1cc(CNC(=O)/C=C/c3c[nH]c4ccccc34)nn1)=C\CC[C@@]1(C)O[C@@H]21	107%	112%	83.9%	49.9%	42%	63.8%	118%	98%
C=C[C@@H]1C[C@@H]2Cc3cc(F)ccc3N1O2	111%	124%	98.7%	112%	100%	112%	95.3%	108%
Brc1cccc(-c2cc(-c3ccc4nccnc4c3)[nH]n2)c1	34.5% [25 µM]	65.5% [25 µM]	-54.1% [25 µM] (active)	28.1% [25 µM]	14.1% [25 µM]	9.21% [25 µM] (active)	40.2% [25 µM]	14.7% [25 µM]
O=C(Nc1ccncc1)C(=O)c1cn(S(=O)(=O)c2ccc(Cl)cc2)c2ccccc12	41.2%	39.2%	0.272% (active)	10.4%	16.8%	15.3%	54.7%	19.8%
COc1ccc(/C=C/c2c(C(C)=O)c(C)nc3ccccc23)cc1	39.5%	61.6%	69.1%	86.8%	85.8%	70.8%	93.3%	93%
CC1(c2ccc(Cl)cc2)OC(=O)CC(=O)O1	95.3%	109%	106%	105%	101%	100%	102%	110%
